The full ranking holds about 39,000 sequences; the median of “fluorescence intensity (a.u.)” is about 4,300, and the highest 2% start at about 39,000. The sample holds the highest values, similar sequences and a random draw of the others, so the mix is not that of the screen.

In the assay the target is T1, OsSMF1 (Oryza sativa, UniProt Q6ZLB0 1-436).
T1 sequence: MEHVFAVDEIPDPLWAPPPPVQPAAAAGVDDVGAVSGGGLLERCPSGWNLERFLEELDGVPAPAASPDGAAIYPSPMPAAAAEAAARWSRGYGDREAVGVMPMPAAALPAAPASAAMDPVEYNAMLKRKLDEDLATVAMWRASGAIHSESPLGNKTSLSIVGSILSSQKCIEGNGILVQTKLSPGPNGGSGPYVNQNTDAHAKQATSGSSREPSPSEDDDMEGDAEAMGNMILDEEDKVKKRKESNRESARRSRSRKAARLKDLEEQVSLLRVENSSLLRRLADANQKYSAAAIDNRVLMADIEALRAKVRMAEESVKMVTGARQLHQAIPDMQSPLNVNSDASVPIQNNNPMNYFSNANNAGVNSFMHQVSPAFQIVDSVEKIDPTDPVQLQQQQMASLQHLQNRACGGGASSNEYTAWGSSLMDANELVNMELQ
Briefly: protein-binding microarray (RPBM); PBS, 2% BSA, 51.3 ng/ul salmon testes DNA, 50 uM zinc acetate, 200 nM TF, 25 C, 1 h; high values mean tight binding. The note with it: protein: recombinant; tags: N-terminal polyhistidine and DsRed monomer fusion (pET32a); chain copies: 2; label: CyDye5-dUTP incorporated in the synthesized complementary strand; 3' TTTTT single-stranded linker to array surface; dsDNA, one strand shown. The method, boiled down:
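Binding signal is defined as the fluorescence intensity of each feature in arbitrary units, read on an Axon 4000B scanner. Transcription factors with N-terminal polyhistidine and DsRed fusions came from E. coli BL21-CodonPlus and were purified on Ni–NTA. They were incubated at 200 nM for 1 h at 25 °C on a custom Agilent array that had been made double-stranded with Cy5-dUTP, with 50 µM zinc acetate present, and the array was washed.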
Regarding “CACTCAAAATCTCTTTCGTGTCCACCTCACCTTGCACCACCGGAGTCACCTAGTGCAG”, the binding signal is 4870 fluorescence intensity (a.u.).

Consider “CGCGCCGTCGTCCAGCCACCGTCACGCCGCGCGGGGCGCCCGGAGTCACCTAGTGCAG”, for which the binding signal is 3830 fluorescence intensity (a.u.).

For “CGTATCTCATCTTTTCGTTTATACTTATACTTATCAGTCACGGAGTCACCTAGTGCAG”, the binding signal was 3230 fluorescence intensity (a.u.).

For “AAATGTTATGAGTACGATGACACATTAAAACACAGTCATTCGGAGTCACCTAGTGCAG”, the binding signal is 4650 fluorescence intensity (a.u.).

On to “TTTATTTCTACCGCCACGTAGGTGCCATGTCAATGTCACGCGGAGTCACCTAGTGCAG”, for which the binding signal is 14300 fluorescence intensity (a.u.).

For “TTAGCTAGACTACAGCTCTAGTAGAGCTGTAGAGGTAGAGCGGAGTCACCTAGTGCAG”, the binding signal is 44000 fluorescence intensity (a.u.).

For “TACAACTACGGCCCTCCGCAGCCACAGGCGCCGCCGCCGCCGGAGTCACCTAGTGCAG”, the binding signal was 3340 fluorescence intensity (a.u.).

As for “TCCCTCCTCCCCGTCGTCACAAGCCACGTCATCGATCCGCCGGAGTCACCTAGTGCAG”, the binding signal was 40000 fluorescence intensity (a.u.).

Consider “TGAAAATATATTCAATTATTGATTCGATAAAACTAATTTACGGAGTCACCTAGTGCAG”, for which the binding signal is 3460 fluorescence intensity (a.u.).

For “TGATCAATCAAGAAGACGATCGTGCCGATATCATGGCACCCGGAGTCACCTAGTGCAG”, the binding signal was 3940 fluorescence intensity (a.u.).

For the sequence “GACTTGCGGCCACGGAGTCAGGGCCGTGCACGTGGAGGTACGGAGTCACCTAGTGCAG”, the binding signal is 4910 fluorescence intensity (a.u.).

“AATTACAGATTCCGTCAGAAAACTGTGAGACAGATTTATTCGGAGTCACCTAGTGCAG”: the binding signal was 3290 fluorescence intensity (a.u.).

As for “GTTACATACTGTGATAGTTTGTTTAATGCTAAATCTAGTACGGAGTCACCTAGTGCAG”, the binding signal was 43300 fluorescence intensity (a.u.).

Turning to “CAAGCAATGCAAGGCAAGAGGTAATTGGCCGTGGAATCCACGGAGTCACCTAGTGCAG”, the binding signal is 4720 fluorescence intensity (a.u.).

For “TATGAGGGTATCAGGGTCGTTGAGGTCTCTCCTCCTACACCGGAGTCACCTAGTGCAG”, the binding signal is 41000 fluorescence intensity (a.u.).

In the case of “TTACTAGTACATTTAATATATTTATTTAATGTATTTGTATCGGAGTCACCTAGTGCAG”, the binding signal was 3140 fluorescence intensity (a.u.).

Turning to “ATGCTAACCAACTAAAATACTTTTCCATGTACCTTACAAGCGGAGTCACCTAGTGCAG”, the binding signal was 60000 fluorescence intensity (a.u.).

Turning to “AAGTCGTTCACTCGGCAACGTGTCATCCGGATAGACGTTGCGGAGTCACCTAGTGCAG”, the binding signal was 6700 fluorescence intensity (a.u.).

For the sequence “ATGATCAGATACACACTCTGGCTTGGCTTGTAGCTGCAACCGGAGTCACCTAGTGCAG”, the binding signal was 50400 fluorescence intensity (a.u.).

With “TCCAAGCCGTCCACTCCCCTCCGATCCAACGGTCCAAACCCGGAGTCACCTAGTGCAG”, the binding signal was 21800 fluorescence intensity (a.u.).

Consider “TCAGAGAGCTGACAGCGTGTTCAGGCCGTTCGATTTTGGTCGGAGTCACCTAGTGCAG”, for which the binding signal is 5030 fluorescence intensity (a.u.).

Take “GACTCCCGCGTGCTCGCCGCGCCGCCCACCGTCACCGCCTCGGAGTCACCTAGTGCAG”: the binding signal is 3230 fluorescence intensity (a.u.).

With “GCTAGCGCGCATTGACCAAGATCCGATTTGTATGCTAGTGCGGAGTCACCTAGTGCAG”, the binding signal is 4060 fluorescence intensity (a.u.).

As for “GGTGTGTGTATGTGTTTATATGGTGAGTGTACACACGTTGCGGAGTCACCTAGTGCAG”, the binding signal was 3150 fluorescence intensity (a.u.).

On to “TTAGTGTCTGCATTGGATATGAGTCACGGGTTCTTGGTTACGGAGTCACCTAGTGCAG”, for which the binding signal is 12600 fluorescence intensity (a.u.).

“GAGCAGAAAGACGCGGCTTCTCGAGAGTTCCAAGTTCCAACGGAGTCACCTAGTGCAG”: the binding signal was 45200 fluorescence intensity (a.u.).

On to “GGTGACAATTGTCATTTGCTCAGCAACTAACATTACTAAACGGAGTCACCTAGTGCAG”, for which the binding signal is 18200 fluorescence intensity (a.u.).

Regarding “TTCTGATTAGGCTGCCACATTGGCGGCACGTGTGATAGCTCGGAGTCACCTAGTGCAG”, the binding signal was 45900 fluorescence intensity (a.u.).

For the sequence “CTGGACAGGAAGCAAAGCTCCTGACACGCCCAGCCGTCCCCGGAGTCACCTAGTGCAG”, the binding signal was 3220 fluorescence intensity (a.u.).

“TGTTTATTGGCTTTGTCATATGATAAATGAATTAATTGTTCGGAGTCACCTAGTGCAG”: the binding signal was 30500 fluorescence intensity (a.u.).

On to “GCCTAGCCAGGATCGCCGCCGGCGGCGCCGCCGAGTCACACGGAGTCACCTAGTGCAG”, for which the binding signal was 33100 fluorescence intensity (a.u.).

Turning to “CGTTGGCGTCCACCACGGCCACCGCCACGCCGCTCGTGTTCGGAGTCACCTAGTGCAG”, the binding signal is 4420 fluorescence intensity (a.u.).

As for “GATAAAGGTCTCTATTTGCATGACATATATCGTTACTATACGGAGTCACCTAGTGCAG”, the binding signal was 3570 fluorescence intensity (a.u.).

Regarding “CAGATATTATATTACGTAACATCTTCGTCAAGCTTACAATCGGAGTCACCTAGTGCAG”, the binding signal was 3850 fluorescence intensity (a.u.).

On to “TCATACACATACAACTTTTCAGTCACATCATTTACAATTTCGGAGTCACCTAGTGCAG”, for which the binding signal is 29000 fluorescence intensity (a.u.).

As for “CTTCCTTTGATAATATAATATATAGATAAATTCTCTAAGACGGAGTCACCTAGTGCAG”, the binding signal is 3200 fluorescence intensity (a.u.).

Consider “GAAAACTAGTCCAAAATGAGTCTTTGCTTCAATGCAAACGCGGAGTCACCTAGTGCAG”, for which the binding signal is 39000 fluorescence intensity (a.u.).

Regarding “TATTTCTTCACCTTTAGTCATGTCACCTCTCACTTCACACCGGAGTCACCTAGTGCAG”, the binding signal is 5120 fluorescence intensity (a.u.).

As to “GTCATATTTATTTGGATGATGTGGCATGTTCTGGTGGTGACGGAGTCACCTAGTGCAG”, the binding signal is 15700 fluorescence intensity (a.u.).

Take “CATTTTGTACTTTGACAAGTATTTAATATTTGCCAGTAGTCGGAGTCACCTAGTGCAG”: the binding signal is 65100 fluorescence intensity (a.u.).

Turning to “TCACGCTGACCAAACACCATCTGTTATTCTGTTTGTTTGTCGGAGTCACCTAGTGCAG”, the binding signal was 3640 fluorescence intensity (a.u.).

In the case of “TTACTGCTACCTCCACTTCATGTTATAAGTTGTTTTACCTCGGAGTCACCTAGTGCAG”, the binding signal is 3480 fluorescence intensity (a.u.).

As to “CTAGTTTACATCTGCAATGTCATGATTTATTTATGGAATACGGAGTCACCTAGTGCAG”, the binding signal was 19500 fluorescence intensity (a.u.).

Values taken from article PMC7819943, “Rice protein-binding microarrays: a tool to detect cis-acting elements near promoter regions in rice”.
